# Laboratory results taken from PubChem BioAssay.
# For part of these data: Measured potencies and affinities stand elsewhere. The source made the active and inactive calls. Unless noted, how the calls were made is not given here.
# How the values were obtained:
# [1] = polyglutamine-triggered caspase-3 activation inhibitors, cell-based (AID 1583); details: polyglutamine-induced caspase-3 activation, cell assay; stronger effect = higher value;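 tested at 10 µM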
# [2] = suppressors of polyQ aggregation in yeast, 75Q-TubU reporter (AID 1593); details: Yeast 75Q polyglutamine aggregation reporter
# [3] = rescue of polyQ-huntingtin neuronal dysfunction in worms, whole organism, C. elegans mechanosensory neurons, N-terminal huntingtin (AID 1599); details: touch response, stronger effect = higher value
# [4] = inhibitors of mitochondrial cytochrome c release, biochemical, purified mitochondria (AID 1603); details: stronger effect = lower value;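 further: mouse liver mitochondria challenged with calcium chloride; signal normalized to the plate average as 100%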
# [5] = inhibitors of polyQ protein aggregation (AID 1604); details: polyglutamine-induced protein aggregation inhibition assay; stronger effect = higher value; tested at 2.5 µM
# [6] = enhancers of glutamate uptake in motor neurons, MN-1 cell line (AID 1612); details: MN-1 motor neuron cells, stronger effect = higher value;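 further: tested at 1 µM final; 0% = mean of DMSO vehicle wells on each plate; positive means more glutamate uptake than control and negative means less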
# [7] = suppressors of polyglutamine aggregation in yeast, 75Q-TubH (AID 1616); details: S. cerevisiae 75Q-TubH polyglutamine aggregation suppression; stronger effect = higher value
# [8] = test system: Hepatitis C virus NS3 helicase; test: HCV NS3 helicase inhibitors, primary screen, biochemical, fluorescence polarization, LOPAC1280 library (AID 687035; in the data active means inhibition above about 37%); details: Purified HCV NS3 helicase, Cy5-dT15 ssDNA binding fluorescence polarization; stronger effect = higher value; concentration not given here
# [9] = Cy5 fluorescence quenching or enhancement artefacts, artefact control for HCV NS3 helicase inhibitor project, biochemical, LOPAC1280 (AID 687037); details: Cy5-DNA-NS3h complex fluorescence interference counterscreen
# [10] = inhibitors of Cryptococcus chitosan production, flow cytometry, Cibacron Brilliant Red staining (AID 1347148); details: Cryptococcus neoformans chitosan, stronger effect = lower value; at 10 µM unless noted;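 further: compound exposure lasted three days at 37 degrees C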
# [11] = reducers of polyQ inclusions in PC12 cells, cell-based, NGF-treated PC12, GFPQ80 (AID 1614); details: PC12 NGF-treated GFP-polyQ80 inclusion reduction;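 further: lower means fewer inclusions and 0 means no inclusions at all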
Structure (SMILES),inhibition [1] [%],score [2],rescue above control [3],cytochrome c release ratio [4],inhibition of aggregation [5] [%],glutamate uptake change [6] [%],aggregation suppression score [7],inhibition [8],fluorescence ratio (interference) [9],fold fluorescence [10],inclusion score [11]
Clc1cc(Cl)c(OCC#CI)cc1Cl,55.6,-0.06,11,8.98,58.5,15.9,-0.184,,,,
O=C1NCN(c2ccccc2)C12CCN(CCCC(c1ccc(F)cc1)c1ccc(F)cc1)CC2,,,,,,,,0% (inactive),1 (inactive),5.05 [at 105.1 µM] (inactive),
CCOc1ccccc1OCC1CNCCO1 (stereo not drawn),-5.29,1.39,-3.95,1.06,12.9,20.1,1.38,,,,2
